For 88 compounds, inhibition results are on record in PubChem BioAssay AID602346 (Broad Institute, 2012).

What is called inhibition is the change of the read-out against control, counted positive when it falls.

Structures are written as SMILES. The campaign covered roughly 340,000 compounds. About 1,200 (0.35%) were called active. Many of the other results were omitted from the sample, so actives are more common in it than they were. A number with no mark means an inactive call. Rule as the data show it: active = inhibition above about 50% (passing the limit was not always enough); inconclusive = no clear call, values can overlap the other calls; inactive = below about 31%.

The nature of the assay: blockers of Vif multimerization in cells – imaging, HEK293T, single point, primary screen (AID 602346). The note with it: Vif self-association by quenched fluorescence, 24 h, at 7.49 µM, active compounds read high.
On to `COc1ccc(NC(=O)C2=C(C)NC(=O)NC2c2ccccc2[N+](=O)[O-])cc1` (stereo not drawn), for which the inhibition was -2.26%.
`CCc1ccc(OCC(=O)NCC(c2ccc(Cl)cc2)N2CCCCC2)cc1` (stereo not drawn): the inhibition is 58.2% (active).
With `Cn1c(/C(C#N)=C2/CCCCCN2)nc2ccccc21`, the inhibition is 5.07%.
Regarding `Cc1cc2nc(-c3ccc(Cl)cc3)c(Cc3cccc(F)c3)n2c(C)c1Br`, the inhibition was 16.2%.
As for `CC1(Cc2cccc(C#N)c2)C(=O)Nc2ccc(-c3cccc(C(F)(F)F)c3)cc21` (stereo not drawn), the inhibition was -26.8%.
`O=C(CSCc1ccc(Br)cc1)Nc1ccc(S(=O)(=O)N2CCCCCC2)cc1`: the inhibition was -7.79%.
To `O=C(/C=C\c1cn(-c2ccccc2)nc1-c1cccs1)N1CCOCC1` belongs 87.7% (active); to `CC(C)Nc1nc(NCCOc2ccccc2Cl)c2sccc2n1`, -13.3%.
Under `COc1ccc(C(C)(O)c2nc(-c3cc(F)cc(F)c3)cs2)cc1` (stereo not drawn) stands -4.33%.
In the case of `CC(C)N(C(=O)[C@H]1C[C@H](CC(=O)NCCC2=CCCCC2)C(=O)N2CCc3c([nH]c4cc(CCC(=O)N(C)C)ccc34)[C@]12C)C(C)C`, the inhibition was 0.666%.
Consider `COc1ccc(O)c(C(=O)c2cnc3c(c2)c(-c2ccc(F)cc2)c(C#N)c(=O)n3C)c1`, for which the inhibition is 1.06%.
Under `CC(=NNC(=O)c1ccc2nc[nH]c2c1)c1ccc(Br)cc1` stands 63.5% (active); under `COc1ccc(CC(N)c2csc(NC(=O)NC(c3ccccc3)c3ccccc3)n2)cc1` (stereo not drawn), 2.09%.
Under `O=CNc1cc(-c2ccc(C(=O)N3CCOCC3)cc2)cn2c(-c3ccc(F)cc3)cnc12` stands 6.34%; under `CC(C)(C)NC(=O)COC(=O)c1cc(Br)ccc1Cl`, -3.23%.
On to `COc1cccc(CNc2nc(NCc3ccccc3OC)nc3ccsc23)c1`, for which the inhibition was -2.52%.
`COc1cc(Cn2c3ccc(NC(=O)CC(C)c4ccccc4)cc3c(=O)n2C)ccc1F` (stereo not drawn): the inhibition was -4.26%.
Under `CCOc1ccc(CCN2C(=S)N([C@@H](CC(C)C)CN3CCC[C@@H]3CN3C(=S)NC[C@@H]3Cc3ccc(O)cc3)C[C@@H]2CC(C)C)cc1` stands 12.9%; under `COc1ccc(CC(N)c2csc(NC(=O)Cc3ccccc3)n2)cc1` (stereo not drawn), -11.3%.
With `FC(F)(F)c1nnc2c3ccccc3c(Cl)nn12`, the inhibition is 78.3% (active).
As for `CCOC1=C2[C@H]([C@H]3C(=O)N(c4ccccc4)C(=O)[C@H]3C1)[C@@H](c1ccccc1)N(S(=O)(=O)c1ccc(C)cc1)[C@H]2c1ccccc1`, the inhibition was 6.5%.
Under `COc1ccc(CNC(=O)[C@H](Cc2c[nH]c3ccccc23)NC(C)=O)cc1OC` stands -6.67%.
To `COc1ccc(Br)c(Cn2c(C)c(C(=O)NCc3cccs3)sc2=O)c1` belongs 1.02%.
To `Cc1ccc(Cc2cnc(N)s2)o1` belongs -1.08%.
As for `CN(C)CCCn1c(N)c(C#N)c2nc(C#N)c(C#N)nc21`, the inhibition was 52.6% (active).
Under `CCOC(=O)C1CCCN(C(=O)c2cc(-c3cccs3)oc2C)CC1` (stereo not drawn) stands -8.46%.
As for `CC(=O)Nc1ccc(CNc2nc(NCCN(C)C)nc3cc(-c4ccccc4)sc23)cc1`, the inhibition is -16%.
For the compound `COc1cccc(-c2cnc3c(NC(C)=O)cc(-c4cccc(NC(C)=O)c4)cn23)c1`, the inhibition was -4.77%.
For `O=C(NCc1cccc(Cl)c1)C1=CC=CN2CCS(=O)(=O)N=C12`, the inhibition was 52.6% (active).
In the case of `Cc1ccc(CCC(=O)Nc2ncc(Cc3cc(Cl)ccc3Cl)s2)o1`, the inhibition is 144% (active).
To `N#Cc1c(N)n(CCOC(=O)c2ccc(Cl)cc2)c2nc3ccccc3nc12` belongs -17.3%; to `CCN(CC)CCN(C(=O)c1ccc2c(c1)CCCC2)c1nc2c(OC)cccc2s1`, -7.26%.
Under `CC(=O)N(CC(O)CO)c1c(I)c(C(=O)NCC(O)CO)c(I)c(C(=O)NCC(O)CO)c1I` (stereo not drawn) stands 62% (active); under `O=C(NCCOc1ccccc1)N1[C@H]2CC[C@@H]1C=C(c1ccc(F)cc1OCc1ccccc1)C2`, -2.23%.
As for `CCOC(=O)c1ccc(N/C(=N/S(=O)(=O)c2ccccc2)c2ccccc2)cc1`, the inhibition was -4.64%.
As for `CCOC(=O)c1cc(-c2sc(NC(=O)c3ccccc3)nc2C)n(Cc2ccccc2)n1`, the inhibition was -2.32%.
As for `O=C1[C@H]2[C@@H](c3ccc(C(F)(F)F)cc3)N[C@]3(CCCN(Cc4ccc(Cl)cc4)C3=O)[C@H]2C(=O)N1Cc1ccccc1`, the inhibition was 2.09%.
On to `O=C(NCc1cccnc1)c1ccccc1NC(=O)c1c(F)cccc1F`, for which the inhibition is -6.43%.
Under `CC(=O)Nc1cccc(-c2ccnc3c2CC(C)(C(=O)NCc2ccccc2)O3)c1` (stereo not drawn) stands -11.2%; under `CC(=O)NC(Cc1c[nH]c2ccccc12)C(=O)NCCc1ccccc1` (stereo not drawn), 50.4% (active).
For the compound `O=C(NC(c1ccc(Cl)cc1)c1cnccn1)C1CCN(Cc2ccc(Cl)cc2)CC1` (stereo not drawn), the inhibition was 26.5%.
For the compound `COc1ccc(CC(N)c2csc(NC(=O)Nc3ccc(C(C)C)cc3)n2)cc1` (stereo not drawn), the inhibition was -7.74%.
`CCCCC(=O)N(C)c1c(CC)nc2c(OCc3ccc(Cl)cc3Cl)cccn12`: the inhibition is 1.33%.
Under `Cc1ccc(NC(=O)Cn2nnc(C(=O)NCc3ccco3)c2N)c(C)c1` stands -2.06%.
Under `CC(C)CC1C(=O)N(Cc2cn(Cc3ccco3)nn2)CCS(=O)(=O)N1Cc1ccc(-c2ccc(Cl)c(Cl)c2)cc1` (stereo not drawn) stands 0.356%; under `Cc1ccc(C)c(N2CCN(S(=O)(=O)c3c(C)[nH]c(C)c3C(=O)N3CCCC3)CC2)c1`, 1.25%.
Under `C=C(C)C(=O)O[C@H]1C/C(C)=C\C(=O)/C=C(\C)[C@H](O)[C@@H]2OC(=O)C(=C)[C@@H]21` stands 136% (active); under `CN(C)CCNC(=O)c1ccc(-c2cn3c(-c4ccc(Oc5ccccc5)cc4)cnc3cn2)cc1`, 1.97%.
As to `CCOCCC(=O)Nc1ccc2c(c1)c(=O)n(C)n2-c1ccc2ccccc2c1`, the inhibition is 34.9%.
Under `Cc1cc(=O)oc2c3c(cc(OCC(=O)NCC(O)c4ccccc4)c12)OC(C)(C)CC3` (stereo not drawn) stands -17%.
Under `CC(C)N=C1CCCC1C(=S)SSC(=S)C1CCCC1=NC(C)C` (stereo not drawn) stands 0.152%; under `COCOCCn1cc(CN2CCS(=O)(=O)N(Cc3ccc(-c4ccc(OC)cc4)cc3)C(CC(C)C)C2=O)nn1` (stereo not drawn), 1.43%.
Under `Cc1ccc(C)c(N2CCN(S(=O)(=O)c3ccc4c(c3)oc(=O)n4C)CC2)c1` stands -13.1%; under `CCCNC(=O)C1(C)CCN(Cc2ccc(Cl)c(Cl)c2)C1` (stereo not drawn), 3.78%; under `CCCCC[C@@H]1C=C(C(=O)OCC)[C@H](c2ccccc2)N1S(=O)(=O)c1ccc(C)cc1`, 3.46%.
For the compound `CC(C)c1cccc(-c2csc(C(O)c3ccccc3)n2)c1` (stereo not drawn), the inhibition was -7.2%.
For the compound `O=C(CN1C(=O)c2cccc3cccc1c23)Nc1ccccc1`, the inhibition was 2.82%.
For the compound `CC(=O)Nc1cccc(-c2cc(NC(C)=O)c3ncc(-c4ccccc4)n3c2)c1`, the inhibition was 18.3%.
Turning to `Cc1nc2c(OCc3ccc(Cl)cc3)cccn2c1N(C)Cc1cccs1`, the inhibition is -12.4%.
Under `COc1ccc(-c2ccc(CN3C(CC(C)C)C(=O)N(Cc4cn(CC5CCCCC5)nn4)CCS3(=O)=O)cc2)cn1` (stereo not drawn) stands -4.05%; under `N#Cc1cc([N+](=O)[O-])ccc1Oc1cccc(/C=N/NC(=O)c2ccc(Cl)cc2)c1`, -18.6%; under `O=C1OCC2=C1C(c1ccc(Cl)cc1)c1cc3c(cc1O2)OCO3` (stereo not drawn), -11.3%.
Under `CCCc1ccc(OCc2ccc(C(=O)N/N=C/c3cccc([N+](=O)[O-])c3)o2)c(OC)c1` stands 53.7% (active); under `COc1cc(OC)cc(C(=O)N[C@H](C(=O)NNC(=O)c2ccc(Br)cc2)C(C)C)c1`, 1.45%; under `CC1(C(=O)Nc2cccc3cccnc23)CCN1C(=O)CCC1CCCC1` (stereo not drawn), -1.65%.
Under `Cc1nccn1-c1ccc(NC(=O)[C@H]2O[C@@H](n3cnc4c(N)ncnc43)[C@H](O)[C@@H]2O)cc1` stands 14.6%.
Take `CN(C)C(=O)CCc1ccc2c3c([nH]c2c1)[C@]1(CCc2ccccc2)[C@@H](C(=O)N2CCCCC2)C[C@H](CC(=O)NCCC2=CCCCC2)C(=O)N1CC3`: the inhibition was 2.36%.
As for `CC1CCN(CC(=O)Nc2nccs2)CC1`, the inhibition is 50.9% (active).
Under `O=C(NCc1cccnc1)c1cc(C2CCCCN2C(=O)CCc2ccccc2)on1` (stereo not drawn) stands -0.0335%; under `CC(CN1CCOCC1)OC(=O)c1ccc(Cl)cc1Cl` (stereo not drawn), 4.38%; under `COc1cccc(CNc2nc3cc(-c4csc5ccccc45)sc3c(=O)n2C)c1`, -4.94%.
With `O=C1CCCN2N=C(SCC(=O)Nc3ccc(Br)cc3)SC2=N1`, the inhibition is 59.2% (active).
Under `COc1ccc(C(CNC(=O)COc2ccccc2OC)N2CCCCC2)cc1` (stereo not drawn) stands -2.23%; under `COc1ccc(CNC(=O)c2ccc(-c3cccnc3)c3ccoc23)cc1OC`, -16.6%; under `COc1ccc(NC(=O)ON=C2c3ccccc3-c3ccccc32)cc1`, -9.14%.
Under `COc1ccccc1N1CCN(Cc2cc(OC)c3c(c2)OCO3)CC1` stands -1.02%; under `C#CCN(C[C@@H]1[C@@H](OC(=O)NC2CC2)[C@@H](OC(=O)NC2CC2)Cn2c(=O)ccc(=O)n21)S(=O)(=O)c1ccc(C)cc1`, -0.284%; under `CN(C)C(=S)Nc1ccc(Br)cc1Cl`, 1.91%.
For `C#Cc1ccc(NC(=O)C2(C)CCN2C(=O)Cc2ccc(-c3ccccc3)cc2)cc1` (stereo not drawn), the inhibition is -14.6%.
Under `CC1(C(=O)Nc2cccc3c2CCCC3)CCN1C(=O)CCc1ccc(Cl)cc1Cl` (stereo not drawn) stands -0.855%; under `CN(C)C(=O)CCc1ccc2c3c([nH]c2c1)[C@]1(C)[C@@H](C(=O)N2CCCCC2)C[C@H](CC(=O)NCCC2=CCCCC2)C(=O)N1CC3`, 71.8% (active); under `O=C(COc1ccccc1Cl)Nc1ccc(C(=O)c2ccc(C(=O)O)cc2)cc1`, 21.3%.
As to `CCc1nn(-c2cc(Oc3cccc4ccccc34)nc(-c3ccccc3)n2)c(N)c1C#N`, the inhibition is 53.3% (active).
To `N#C/C(=C1\CCCN1)c1nc(-c2ccccc2)cs1` belongs 61.4% (active); to `CC1(C(=O)NCc2ccc(F)c(F)c2)Cc2c(-c3ccc4c(c3)OCO4)ccnc2O1` (stereo not drawn), -5.82%.
On to `O=C(NCc1nnnn1-c1ccc(Cl)cc1)c1ccc([N+](=O)[O-])o1`, for which the inhibition was 6.82%.
To `O=C(NCc1cccnc1)Nc1cccc(NC(=O)NCc2cccnc2)c1F` belongs 56% (active).
To `NC(Cc1ccccc1)c1csc(Nc2cc(Oc3ccccc3)ncn2)n1` (stereo not drawn) belongs -3.02%.
